Assay outcomes from PubChem.
LMP1 NFkB inh: inhibitors of Epstein-Barr LMP1-induced NF-kappaB reporter | AID 504558 | 350,000 tested, 0.69% active | LMP1-induced NF-kappaB luciferase reporter cells, luminescence | inhibition, % at 12.5 µM; in the data active = inhibition above about 41%; inconclusive = no clear call, values can overlap the other calls;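 note: 0% = neutral control wells and 100% = reference inhibitor control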
TRPM1 prom inh: inhibitors of MITF-driven TRPM1 promoter in melanoma cells; 330,000 tested, 0.83% active; inhibition, % at 12.5 µM; SK-MEL-5 TRPM1 promoter luciferase, 24 h;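 active = mean inhibition across replicates of 60% or more, whatever share of single replicates reaches that level; inconclusive = some that reach 60%, reason not given; inactive = mean inhibition across replicates below 60%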
MITF act: MITF TRPM1 promoter activation in melanoma cells; AID 588334; 300,000 tested, 0.75% active; SK-MEL-5 TRPM1-promoter luciferase, 24 h; % of positive control, neutral wells = 0; activation, % at 12.5 µM;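 active = mean activation of at least 80% with every replicate also reaching 80%; inconclusive = mean reaches 80% but some replicate falls short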;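 note: 0% = neutral control wells and 100% = parthenolide positive control wells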
esBAF inh: blocks esBAF chromatin remodeling in mouse ES cells; AID 602393; Bmi1-luciferase knock-in reporter, 24 h; 100% = twice the neutral-well signal; reporter increase, % at 12.5 µM; 350,000 tested, 2% active; in the data active = activation above about 40%; inconclusive = no clear call, values can overlap the other calls;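 note: 0% = median of the plate's neutral control wells and 100% = double that signal; a rise in the Bmi1 reporter signal indicates esBAF inhibition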
Statin myotox sup: suppression of simvastatin myotoxicity; C2C12 myotubes + simvastatin, ATP luminescence, 48 h; scaled: DMSO 0, geranylgeraniol control 100; AID 602340; rescue of ATP level, % at 7.49 µM; 330,000 tested, 0.78% active;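 active = mean ATP rescue above about 67%, or every replicate alone reaching that limit, limit read from the data, passing the limit was not always enough; inconclusive = no clear call, values can overlap the other calls; inactive = mean under the limit and some replicate under it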;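 note: myotubes were challenged with 10 µM simvastatin during compound exposure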
Wnt act: activates Wnt/beta-catenin signaling in a reporter cell assay; activation, % at 9.35 µM; activator, plate reader; 300,000 tested, 1.2% active; in the data active = activation above about 30%, passing the limit was not always enough; inconclusive = no clear call, values can overlap the other calls;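 note: 0% = neutral control wells and 100% = positive control wells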
* hit, by the source's call; ? = inconclusive; nt = no result given. Hits are enriched below; roughly 4% of the tested compounds scored in any of these assays.

SMILES	LMP1 NFkB inh	TRPM1 prom inh	MITF act	esBAF inh	Statin myotox sup	Wnt act
O=C(NC1C(=O)NNC1c1ccccc1)c1ccccc1 (stereo unspecified)	44*	-23	24	nt	nt	nt
CCc1c(O)nc(SC2CC(=O)N(c3ccccc3)C2=O)[nH]c1=O (stereo unspecified)	-3	9	-7	-14	106*	-2
CCCCC(=O)Nc1ccc(C(=O)c2ccccc2)cc1	-8	-23	23	49*	4	-4
O=C(CSc1nc(-c2ccccc2)ns1)N1CCOCC1	-18	-49	51	nt	nt	12
COc1ccccc1CNc1nc(-c2ccccc2CO)c2sccc2n1	nt	nt	nt	23	8	0
NC(=O)c1c(NC(=O)c2cccnc2)sc2c1CCCC2	-22	-50	49	nt	nt	5
O=C(NCCCN1CCOCC1)c1ccc2c(c1)N(Cc1c(F)cccc1Cl)C(=O)CS2	0	2	1	-5	3	-1
O=C1C(C=Nc2ccccc2O)=C(O)c2ccccc21	-5	-16	16	-78	49	36*
O=C(NCCc1ccccc1)C1CCN(S(=O)(=O)N2CCCC2)CC1	-1	-1	2	3	3	-2
Cc1cccc(-c2nnc(SCc3ccccc3)o2)c1	-36	-53	44	63*	10	42*
COc1ccc(Cc2nc3ccc(C(=O)N4CCC(C(N)=O)CC4)cc3o2)cc1	1	nt	nt	-10	14	-5
O=C(NCc1ccccc1)c1cccc(COc2ccccc2Cl)c1	-9	-33	41	45*	nt	-1
COc1ccc(-c2cc(-c3ccc(C)cc3)n[nH]2)c(O)c1	-17	-62	68	?	19	55*
Cc1ccc(C(=O)NCCC(=O)N2CCOCC2)cc1	-20	-39	45	nt	nt	37*
Cc1ccc(Oc2c(C(N)=O)cc([N+](=O)[O-])cc2[N+](=O)[O-])cc1	12	92*	-91	nt	nt	1
Cc1cc(C(=O)Nc2ccc3ccccc3c2)c(C)o1	-33	-72	70	1	10	34*
O=C1C=C(c2ccc(-c3ccccc3)cc2)C[C@@H](c2ccc(F)cc2)C1	-3	-8	16	-1	10	20
COc1cc2c(c(OC)c1OC)-c1c(cc3c(c1OC)OCO3)C1OC2[C@@H](C)[C@H]1C (stereo partly specified)	0	7	-6	-2	-6	1
NC(=O)C1CCN(C(=O)c2cnn(-c3ccccc3)c2NC(=O)c2ccco2)CC1	-1	2	3	-5	98*	nt
CCCCc1nc2cc(C(=O)N3CCC(O)CC3)ccc2o1	-10	-40	34	10	8	24
Cc1ccc(-c2cc(N)n(-c3ccc(C)cc3)n2)cc1	-24	-89	87*	47*	112*	nt
CC(C)NC(=O)c1cc(C2CCCCN2S(=O)(=O)c2ccc(C#N)cc2)on1 (stereo unspecified)	nt	nt	nt	1	15	-4
CCOC(=O)c1nnc(-c2ccc(C)cc2)nc1Sc1ccc(Cl)cc1	-6	2	1	1	109*	-3
FC(F)Oc1ccc(NC(=S)NNc2ccnc3cc(Cl)ccc23)cc1	9	69*	-69	15	-13	-3
COc1cccc(OC)c1C(=O)NCCSC1CCCCC1	59*	-11	9	-5	-1	-1
SMILES	LMP1 NFkB inh	TRPM1 prom inh	MITF act	esBAF inh	Statin myotox sup	Wnt act
Cn1c(C(=O)N2CCCC(C(=O)O)C2)cc2sccc21 (stereo unspecified)	5	-4	6	8	96*	nt
O=C1C=CC2C3C(=O)N(c4ccccc4)C(=O)C3C1N2Cc1ccccc1 (stereo unspecified)	23	96*	-95	nt	nt	-6
O=c1[nH]c(COc2ccc(Br)cc2Cl)nc2ccccc12	-16	-91	?	45*	-1	44*
O=C(c1cc(-c2ccc(Cl)c(Cl)c2)on1)N1CCOCC1	-27	-79	90*	42*	-15	3
O=C(NCC1CCCO1)c1cccc2ccccc12 (stereo unspecified)	-10	2	-7	2	3	1
O=C(NCc1cccnc1)c1ccc(Cl)c(S(=O)(=O)N2CCCCCC2)c1	8	7	-5	-3	-13	-2
Cc1cccc2c1-c1sc(C(=O)N3CCCCC3)cc1CO2	-44	-89	88*	68*	4	23
CCCCC(=O)Nc1cccc(-c2nnc(-c3ccccc3)o2)c1	-29	-13	13	7	-78	nt
CCOc1ccc2oc(C(=O)NCc3ccccc3CN3CCCC3)c(C)c2c1	-6	2	-3	-10	-50	4
CCOC(=O)C1CCN(S(=O)(=O)c2ccc3oc(=O)ccc3c2)CC1	-4	10	nt	1	-2	-2
NC(=O)c1ncn([C@@H]2O[C@H](CNCc3ccc(-c4cc(C(F)(F)F)ccc4Cl)o3)[C@@H](O)[C@H]2O)n1	-4	-9	14	-6	1	-4
CC1CCC(NC(=O)c2cc3ccccc3cc2O)CC1 (stereo unspecified)	-48	-90	94*	77*	-2	46*
C[C@@H]1CN([C@@H](C)CO)C(=O)c2cccc(NC(=O)Nc3ccc(C(F)(F)F)cc3)c2O[C@H]1CN(C)S(=O)(=O)c1ccc(Cl)cc1	nt	nt	nt	-3	-5	nt
N/C(=N\C(=S)Nc1ccc2c(c1)OCO2)c1ccccc1	nt	nt	nt	64*	-6	5
COc1ccccc1-c1nc(-c2ccc(C)nc2OC)no1	-17	-86	nt	69*	-8	61*
COc1cccc(NC(=O)[C@@H]2CCCN2S(=O)(=O)c2cccc3cccnc23)c1	8	-4	4	-1	18	0
CSCC[C@H](NC(=O)OC(C)(C)C)C(=O)NCC1CCC(C(=O)O)CC1 (stereo partly specified)	0	-13	16	6	-38	-2
CCS(=O)(=O)c1ccc(O)c(NC(=O)c2cc(OC)c(OC)c(OC)c2)c1	1	10	-9	5	2	nt
Cc1cccc(NC(=O)CN2CCc3cc4c(cc3C2C)OCCCO4)c1 (stereo unspecified)	3	3	-2	4	-21	-2
Cc1cc(C)c(S(=O)(=O)/N=C2/C=C(Sc3ncn[nH]3)C(=O)c3ccccc32)cc1C	-2	89*	-89	nt	nt	nt
COc1ccccc1/C=C/C(C)=O	-10	2	0	nt	nt	2
O=C(COC(=O)c1cc(S(=O)(=O)N2CCOCC2)ccc1F)Nc1ccc2c(c1)OCO2	-5	-2	1	0	-2	7
CCCCNC(=O)CSc1nc2ccc(N3CCOCC3)cc2c(=O)n1Cc1ccc(OC)cc1	-6	-46	48	64*	-3	15
Cn1cccc1CC(=O)NNC(=S)Nc1ccccc1Cl	58*	12	-13	nt	nt	2
COc1ccc(S(=O)(=O)NCCc2ccncc2)cc1	1	2	-2	-4	7	-1
CCN(CC)Cc1cc(Nc2c3ccccc3nc3c4ccccc4n(C)c23)cc(CN(CC)CC)c1O	-23	78*	-79	-2	4	-1
COc1ccc(S(=O)(=O)N[C@@H]2C=C[C@@H](CC(=O)O)O[C@H]2CO)cc1	nt	nt	nt	-2	-3	nt
CC1(c2ccccc2)NC(=S)N2C1NC(=S)N2c1ccccc1 (stereo unspecified)	6	-2	4	nt	nt	nt
